Test [1] can be described thus: NCI Yeast Anticancer Drug Screen. Data for the rad50 strain (AID 155).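 Note: 0% = growth of vehicle-only cultures of the same strain.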 To be noted: S. cerevisiae rad50 strain growth inhibition, active compounds read high. Summed up: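 Vehicle-treated cultures provide the reference for the growth inhibition reported for compound-exposed, repair-deficient yeast.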
Test [2] is described as follows: NCI Yeast Anticancer Drug Screen. Data for the mec2-1 strain (AID 157). As to conditions: S. cerevisiae mec2-1 strain, active compounds read high. The method, boiled down:
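Mutant yeast (mec2-1) grown with compound; growth inhibition relative to vehicle control reported.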

A short description of test [3]: NCI Yeast Anticancer Drug Screen. Data for the sgs1 mgt1 strain (AID 161).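 Note: 0% = growth of cultures given vehicle only.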 To be noted: S. cerevisiae sgs1 mgt1 strain, active compounds read high. Summed up:
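This yeast growth screen uses a strain with defined DNA-repair lesions; compound-treated growth is compared with vehicle-treated growth.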

Test [4] is described as follows: NCI Yeast Anticancer Drug Screen. Data for the cln2 rad14 strain (AID 165).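 Note: 0% = growth equal to vehicle treated cultures.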 As to conditions: S. cerevisiae cln2 rad14 strain, active compounds read high. Summed up: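 Readout is yeast growth inhibition versus vehicle-treated controls, using a strain with cln2 and rad14 alterations exposed to compound.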
Test [5] is described as follows: NCI Yeast Anticancer Drug Screen. Data for the bub3 strain (AID 167). To be noted: S. cerevisiae bub3 mutant strain, active compounds read high. The method, boiled down:
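Mutant yeast screening strain plus compound; vehicle-treated cultures serve as the 0% inhibition reference.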

Test [6] is described as follows: NCI Yeast Anticancer Drug Screen. Data for the mlh1 rad18 strain (AID 175). To be noted: S. cerevisiae mlh1 rad18 strain growth inhibition, active compounds read high. The method, boiled down: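 Genetically defined yeast (DNA repair-deficient) exposed to compounds; growth inhibition determined relative to vehicle.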
The mark [7] stands for this setting: at 5.0 µM (retest, dose inferred, filed as 0.5).
Setting [8] is: at 50.0 µM (retest, dose inferred, filed as 5.0).

This is part of a sample that, as a whole, favours compounds with a hit. Of some 79,000 tested, about 15% had one in any assay. Values without a mark were called inactive. Active and inactive are the calls of the source. Cut-off read from the data, not from the text of the source: active = growth inhibition above about 70%; inactive = the rest.

This passage reports growth inhibition results from PubChem BioAssay (NCI).

With `CC(C)C(Sc1nc(-c2ccccc2)c(-c2ccccc2)[nH]1)C(=O)NN` (stereo not given), the growth inhibition in test [1] (setting [7]) is -7%; in test [1] (setting [8]), 91% (active); in test [1] (at 50.0 µM), 90.2% (active); in test [2] (setting [7]), -36%; in test [2] (setting [8]), 96% (active); in test [2] (at 50.0 µM), 33.4%. The growth inhibition in test [3] (setting [7]) is -3%; in test [3] (setting [8]), 94% (active); in test [3] (at 50.0 µM), 91.5% (active); in test [4] (setting [7]) it was 17%; in test [4] (setting [8]), 98% (active); in test [4] (at 50.0 µM), 90% (active). The growth inhibition is 29% in test [5] (setting [7]); 98% (active) in test [5] (setting [8]); 89% (active) in test [5] (at 50.0 µM); -11% in test [6] (setting [7]); 96% (active) in test [6] (setting [8]); 89.4% (active) in test [6] (at 50.0 µM).
With `O=S(=O)(N/N=C/c1ccc(Cl)cc1Cl)c1ccccc1`, the growth inhibition in test [1] (setting [7]) was -20%; in test [1] (setting [8]), -11%; in test [1] (at 50.0 µM), -19.3%; in test [2] (setting [7]), -4%; in test [2] (setting [8]), -11%; in test [2] (at 50.0 µM), -10.3%. In addition, the growth inhibition is 10% in test [3] (setting [7]); -14% in test [3] (setting [8]); -12.4% in test [3] (at 50.0 µM); -16% in test [4] (setting [7]); -15% in test [4] (setting [8]); -26.9% in test [4] (at 50.0 µM). Moreover, the growth inhibition was 17% in test [5] (setting [7]); 22% in test [5] (setting [8]); -16.6% in test [5] (at 50.0 µM); 8% in test [6] (setting [7]); 4% in test [6] (setting [8]); 14% in test [6] (at 50.0 µM).
Take `C=C1C(=O)OC2CC(C)C3C=CC(=O)C3CC12` (stereo not given): the growth inhibition in test [1] (setting [7]) is 17%; in test [1] (setting [8]), 55%; in test [1] (at 50.0 µM) it was 88.7% (active); in test [2] (setting [7]), 12%; in test [2] (setting [8]), 50%; in test [2] (at 50.0 µM), 91.6% (active). Besides, the growth inhibition is 15% in test [3] (setting [7]); 57% in test [3] (setting [8]); 91.3% (active) in test [3] (at 50.0 µM); 24% in test [4] (setting [7]); 40% in test [4] (setting [8]); 89.3% (active) in test [4] (at 50.0 µM). Besides, the growth inhibition in test [5] (setting [7]) was 22%; in test [5] (setting [8]) it was 72% (active); in test [5] (at 50.0 µM), 88.2% (active); in test [6] (setting [7]), 16%; in test [6] (setting [8]), 34%; in test [6] (at 50.0 µM), 90.6% (active).
As for `O=[N+]([O-])c1ccc(S(=O)/N=C/c2ccccc2)c([N+](=O)[O-])c1` (stereo not given), the growth inhibition is -2% in test [1] (setting [7]); 96% (active) in test [1] (setting [8]); 48.2% in test [1] (at 50.0 µM); -4% in test [2] (setting [7]); 98% (active) in test [2] (setting [8]); 45.5% in test [2] (at 50.0 µM). Further, the growth inhibition in test [3] (setting [7]) is 2%; in test [3] (setting [8]) it was 94% (active); in test [3] (at 50.0 µM), 67.6%; in test [4] (setting [7]) it was 1%; in test [4] (setting [8]), 82% (active); in test [4] (at 50.0 µM), 9%. Also, the growth inhibition is -4% in test [5] (setting [7]); 97% (active) in test [5] (setting [8]); 25.9% in test [5] (at 50.0 µM); -4% in test [6] (setting [7]); 97% (active) in test [6] (setting [8]); 74.3% (active) in test [6] (at 50.0 µM).
For `OCCOc1ccc2ccccc2c1-c1c(OCCOc2ccc3ccccc3c2-c2c(OCCO)ccc3ccccc23)ccc2ccccc12`, the growth inhibition was 0% in test [1] (setting [7]); 22% in test [1] (setting [8]); 36.1% in test [1] (at 50.0 µM); -3% in test [2] (setting [7]); 13% in test [2] (setting [8]); 21.5% in test [2] (at 50.0 µM). Also, the growth inhibition in test [3] (setting [7]) was 1%; in test [3] (setting [8]) it was 29%; in test [3] (at 50.0 µM), 36.9%; in test [4] (setting [7]), 6%; in test [4] (setting [8]), 33%; in test [4] (at 50.0 µM), 11.7%. Besides, the growth inhibition is -2% in test [5] (setting [7]); 14% in test [5] (setting [8]); 24.6% in test [5] (at 50.0 µM); 3% in test [6] (setting [7]); 27% in test [6] (setting [8]); 26.4% in test [6] (at 50.0 µM).
Take `N=C(N)c1cccc(-c2ccc(-c3ccccc3)o2)c1`: the growth inhibition in test [1] (setting [7]) is -3%; in test [1] (setting [8]), 62%; in test [1] (at 50.0 µM), 92.2% (active); in test [2] (setting [7]), 4%; in test [2] (setting [8]), 72% (active); in test [2] (at 50.0 µM), 89.8% (active). Moreover, the growth inhibition was 0% in test [3] (setting [7]); 94% (active) in test [3] (setting [8]); 57.2% in test [3] (at 50.0 µM); 2% in test [4] (setting [7]); 67% in test [4] (setting [8]); 93.8% (active) in test [4] (at 50.0 µM). Further, the growth inhibition was 3% in test [5] (setting [7]); 71% (active) in test [5] (setting [8]); 79% (active) in test [5] (at 50.0 µM); -11% in test [6] (setting [7]); 85% (active) in test [6] (setting [8]); 97% (active) in test [6] (at 50.0 µM).
Consider `ClC(Cl)(Cl)C(c1ccccc1)c1ccccc1`, for which the growth inhibition in test [1] (setting [7]) was 3%; in test [1] (setting [8]) it was 30%; in test [1] (at 50.0 µM), 76.8% (active); in test [2] (setting [7]), 0%; in test [2] (setting [8]), 12%; in test [2] (at 50.0 µM), 38.5%. Moreover, the growth inhibition in test [3] (setting [7]) is 3%; in test [3] (setting [8]), 42%; in test [3] (at 50.0 µM), 71.1% (active); in test [4] (setting [7]) it was 4%; in test [4] (setting [8]) it was -3%; in test [4] (at 50.0 µM), -17.2%. For the same molecule, the growth inhibition in test [5] (setting [7]) is -5%; in test [5] (setting [8]), 5%; in test [5] (at 50.0 µM), 16.4%; in test [6] (setting [7]), 16%; in test [6] (setting [8]), 15%; in test [6] (at 50.0 µM), 73.8% (active).
Regarding `NC(=O)C#CC#CC#CCO`, the growth inhibition in test [1] (setting [7]) was 11%; in test [1] (setting [8]), 62%; in test [1] (at 50.0 µM), 92.8% (active); in test [2] (setting [7]), 24%; in test [2] (setting [8]), 62%; in test [2] (at 50.0 µM) it was 94.8% (active). Besides, the growth inhibition is 18% in test [3] (setting [7]); 78% (active) in test [3] (setting [8]); 94% (active) in test [3] (at 50.0 µM); 25% in test [4] (setting [7]); 39% in test [4] (setting [8]); 91.8% (active) in test [4] (at 50.0 µM). The growth inhibition was 38% in test [5] (setting [7]); 77% (active) in test [5] (setting [8]); 93.5% (active) in test [5] (at 50.0 µM); 19% in test [6] (setting [7]); 67% in test [6] (setting [8]); 92.7% (active) in test [6] (at 50.0 µM).
As for `O=[N+]([O-])C1CCC(C2=CSC3CCCCC3N2)CC1` (stereo not given), the growth inhibition was 12% in test [1] (setting [7]); 7% in test [1] (setting [8]); 34.6% in test [1] (at 50.0 µM); -16% in test [2] (setting [7]); 44% in test [2] (setting [8]); 57.5% in test [2] (at 50.0 µM). Moreover, the growth inhibition in test [3] (setting [7]) was -9%; in test [3] (setting [8]) it was 23%; in test [3] (at 50.0 µM), 38.8%; in test [4] (setting [7]), 23%; in test [4] (setting [8]) it was 31%; in test [4] (at 50.0 µM), 11.4%. Further, the growth inhibition in test [5] (setting [7]) was 0%; in test [5] (setting [8]), 52%; in test [5] (at 50.0 µM), 67.8%; in test [6] (setting [7]), -1%; in test [6] (setting [8]), 60%; in test [6] (at 50.0 µM), 18%.
On to `Cc1ccc(C2(O)CC(c3ccc([N+](=O)[O-])o3)=NN2C(=O)COc2ccc(Cl)cc2)cc1` (stereo not given), for which the growth inhibition was 46% in test [1] (setting [7]); 46% in test [1] (setting [8]); 6.1% in test [1] (at 50.0 µM); 29% in test [2] (setting [7]); 29% in test [2] (setting [8]); 51.9% in test [2] (at 50.0 µM). Moreover, the growth inhibition was 39% in test [3] (setting [7]); 39% in test [3] (setting [8]); 52.6% in test [3] (at 50.0 µM); 11% in test [4] (setting [7]); 11% in test [4] (setting [8]); 70.3% (active) in test [4] (at 50.0 µM). Moreover, the growth inhibition in test [5] (setting [7]) was 10%; in test [5] (setting [8]) it was 10%; in test [5] (at 50.0 µM), 37.6%; in test [6] (setting [7]) it was 43%; in test [6] (setting [8]), 43%; in test [6] (at 50.0 µM), 34.3%.
